Where a name gives a salt, the structure may show the parent alone. ± gives the standard deviation of the averaged measurements.
Each molecule was assayed on Danio rerio Tg(wt1b:EGFP) embryo, pronephros (assay: fraction of imaged embryos annotated as normal kidney; higher = less nephrotoxic; extreme values may be limits of the assay). Details: 25 µM; exposure: 24-48 hpf.
Method in brief: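 Zebrafish embryos carrying Tg(wt1b:EGFP) were dechorionated and exposed to 25 μM compound (0.5% DMSO) between 24 and 48 hpf at 28.5°C. Their pronephroi were imaged by widefield fluorescence, and each embryo was classed by hand from maximum projections. The measure is the fraction of embryos per treatment falling in the normal-kidney category.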

SMILES	fraction of imaged embryos annotated as normal kidney
CCc1nn(CCCN2CCN(c3cccc(Cl)c3)CC2)c(=O)n1CCOc1ccccc1 [Nefazodone hydrochloride]	0.727
CNS(=O)(=O)Cc1ccc2[nH]cc(CCN(C)C)c2c1 [Sumatriptan succinate]	1
CC(=O)N[C@@H](CC(C)C)C(=O)O [N-Acetyl-L-leucine]	0.917
Nc1nc(=O)c2nc(CNc3ccc(C(=O)N[C@@H](CCC(=O)O)C(=O)O)cc3)cnc2[nH]1 [Folic acid]	0.636

Each molecule was assayed on Danio rerio Tg(wt1b:EGFP) embryo, pronephros (assay: pronephric angle neck segment to proximal convoluted tubule (mean of left and right), fold change vs DMSO control; higher = larger pronephric angle). Details: 25 µM; exposure: 24-48 hpf.
Method in brief: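 Dechorionated Tg(wt1b:EGFP) zebrafish embryos were exposed to 25 μM compound in 0.5% DMSO, HEPES-buffered E3 with 0.003% PTU, from 24 to 48 hpf at 28.5°C. Pronephroi were imaged dorsally in agarose-filled 96-well plates (470 nm, 10 z-slices). On maximum projections, 16 reference points were set manually in Fiji and a macro computed distances and angles. Values more than 2 SD from the feature mean were excluded. Each feature is a fold change relative to the mean of same-day DMSO controls.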

SMILES	pronephric angle neck segment
Nc1nc(NC2CC2)c2ncn([C@H]3C=C[C@@H](CO)C3)c2n1 [Abacavir Sulfate]	1.04 ± 0.034
COc1cc(C(=O)NS(=O)(=O)c2ccccc2C)ccc1Cc1cn(C)c2ccc(NC(=O)OC3CCCC3)cc12 [Zafirlukast]	1.09 ± 0.065
Cn1c(=O)c2c(ncn2CC2OCCO2)n(C)c1=O [Doxofylline]	1.03 ± 0.03
COc1ccnc(C[S+]([O-])c2nc3cc(OC(F)F)ccc3[nH]2)c1OC (stereo unspecified) [Pantoprazole sodium]	1.062 ± 0.0021
CCn1cc(C(=O)O)c(=O)c2ccc(C)nc21 [Nalidixic acid sodium salt]	1.19 ± 0.022
O=S(=O)(O)c1cc(O)ccc1O [Ethamsylate]	0.9847 ± 0.0033
CN(C)CCCN1c2ccccc2CCc2ccc(Cl)cc21 [Clomipramine hydrochloride]	1.06 ± 0.014
CC(=O)Nc1ccc(CC(=O)O)cc1 [Actarit]	0.998 ± 0.049
CC/C(=C(\c1ccccc1)c1ccc(OCCN(C)C)cc1)c1ccccc1 [Tamoxifen citrate]	1.02 ± 0.045
N=C(N)N/N=C/c1c(Cl)cccc1Cl [Guanabenz acetate]	0.9461 ± 0.00069
COc1cc2nc(N3CCN(C(=O)c4ccco4)CC3)nc(N)c2cc1OC [Prazosin hydrochloride]	1.03 ± 0.04
CC(C)[C@H]1CC[C@H](C(=O)N[C@H](Cc2ccccc2)C(=O)O)CC1 [Nateglinide]	1.08 ± 0.024
COc1ccc2c3c1O[C@H]1C[C@@H](O)C=C[C@@]31CCN(C)C2 [Galanthamine hydrobromide]	0.964 ± 0.029
Cn1c(=O)c2c(ncn2CC(O)CO)n(C)c1=O (stereo unspecified) [Diprophylline]	1.05 ± 0.051
CC(C)(Oc1ccc(C2CC2(Cl)Cl)cc1)C(=O)O (stereo unspecified) [Ciprofibrate]	1.082 ± 0.0058
CC(C)(C)NC[C@H](O)COc1cccc2c1CCCC2=O [(-) -Levobunolol hydrochloride]	0.944 ± 0.052
CC(C)CC(=O)N[C@H](C(=O)N[C@H](C(=O)N[C@@H](CC(C)C)[C@@H](O)CC(=O)N[C@@H](C)C(=O)N[C@@H](CC(C)C)[C@@H](O)CC(=O)O)C(C)C)C(C)C [Pepstatin A]	1.01 ± 0.041
N=C(N)N1CCc2ccccc2C1 [Debrisoquin sulfate]	1.01 ± 0.01
CC(C)(C)NC(=O)[C@@H]1CN(Cc2cccnc2)CCN1C[C@@H](O)C[C@@H](Cc1ccccc1)C(=O)N[C@H]1c2ccccc2C[C@H]1O [Indinavir sulfate]	1.101 ± 0.002
CC(CN1c2ccccc2Sc2ccccc21)N(C)C (stereo unspecified) [Promethazine hydrochloride]	0.994 ± 0.068
CO[C@H]1/C=C/O[C@@]2(C)Oc3c(C)c(O)c4c(c3C2=O)C2=NC3(CCN(CC(C)C)CC3)NC2=C(NC(=O)/C(C)=C\C=C\[C@H](C)[C@H](O)[C@@H](C)[C@@H](O)[C@@H](C)[C@H](OC(C)=O)[C@@H]1C)C4=O [Rifabutin]	1.06 ± 0.011
CC(C)(C)NCC(O)COc1cccc2c1CCC(=O)N2 (stereo unspecified) [Carteolol hydrochloride]	1.01 ± 0.027
C=C(CC)C(=O)c1ccc(OCC(=O)O)c(Cl)c1Cl [Ethacrynic acid]	0.9182 ± 0.0012
CCN(CC)CCNC(=O)c1ccc(N)cc1 [Procainamide hydrochloride]	1.1 ± 0.22
CC[C@H](C)[C@H](N)C1=N[C@H](C(=O)N[C@@H](CC(C)C)C(=O)N[C@H](CCC(=O)O)C(=O)N[C@H](C(=O)N[C@H]2CCCCNC(=O)[C@H](CC(N)=O)NC(=O)[C@@H](CC(=O)O)NC(=O)[C@H](Cc3cnc[nH]3)NC(=O)[C@@H](Cc3ccccc3)NC(=O)[C@H]([C@@H](C)CC)NC(=O)[C@@H](CCCN)NC2=O)[C@@H](C)CC)CS1 [Bacitracin]	1.01 ± 0.013
O=C1Cc2cc(CCN3CCN(c4nsc5ccccc45)CC3)c(Cl)cc2N1 [Ziprasidone  Hydrochloride]	1.05 ± 0.04
C[C@@H]1[C@H](O)[C@@H](C)/C=C/C=C/C=C/C=C/C=C/C=C/C=C/[C@H](O[C@@H]2O[C@H](C)[C@@H](O)[C@H](N)[C@@H]2O)C[C@@H]2O[C@](O)(C[C@@H](O)C[C@@H](O)[C@H](O)CC[C@@H](O)C[C@@H](O)CC(=O)O[C@H]1C)C[C@H](O)[C@H]2C(=O)O [Amphotericin B]	1.59 ± 0.016

Source: the supplement of paper PMC7366291
